Among all 390,000 compounds or so, about 55 (0.01%) were called active. Not all results are given here. Values without a mark were called inactive. Calls follow the shape of the dose curve; as a rule, active = well fitted inhibition curve with a large enough effect; inconclusive = small, poorly fitted or top-dose-only effect; inactive = no such curve, though single readings can be large or run the other way.
% is scaled to controls: 0 for no effect and ±100 for the full control effect.

In this assay the target is Thioredoxin reductase 1, cytoplasmic (Rattus norvegicus) (UniProt O89049). In words: qHTS Assay for Substrates of Mammalian Selenoprotein Thioredoxin Reductase 1 (TrxR1): qHTS. Also: nearly all actives have a fitted effect of over 50% in size. Particulars: purified TrxR1 substrate turnover, NADPH consumption readout; series mostly up to 114 µM. The text has this: The selenoprotein thioredoxin reductase (TrxR; EC 1.8.1.9) is a FAD containing homodimeric pyridine nucleotide-disulfide oxidoreductase with many cellular roles. Together with NADPH and its prime substrate thioredoxin (Trx), the enzyme forms the core of the Trx system. The mammalian Trx system exerts a wide spectrum of functions including redox regulation, antioxidant defense, regulation of transcription factors as well as support of cell growth and replication. Many of these functions involve the reduction of Trx, which may subsequently reduce a number of different substrates including ribonucleotide reductase, peroxiredoxins or NFkB. Mammalian TrxR itself also has a broad substrate specificity, reducing both protein and non-protein substrates, including low molecular weight compounds such as dehydroascorbate, lipoic acid, ubiquinone, and juglone. In addition, several drugs in clinical use for anticancer treatment are indeed known to target TrxR1.
Thioredoxin reductase 1, cytoplasmic (Rattus norvegicus), sequence (O89049 whole entry, looked up): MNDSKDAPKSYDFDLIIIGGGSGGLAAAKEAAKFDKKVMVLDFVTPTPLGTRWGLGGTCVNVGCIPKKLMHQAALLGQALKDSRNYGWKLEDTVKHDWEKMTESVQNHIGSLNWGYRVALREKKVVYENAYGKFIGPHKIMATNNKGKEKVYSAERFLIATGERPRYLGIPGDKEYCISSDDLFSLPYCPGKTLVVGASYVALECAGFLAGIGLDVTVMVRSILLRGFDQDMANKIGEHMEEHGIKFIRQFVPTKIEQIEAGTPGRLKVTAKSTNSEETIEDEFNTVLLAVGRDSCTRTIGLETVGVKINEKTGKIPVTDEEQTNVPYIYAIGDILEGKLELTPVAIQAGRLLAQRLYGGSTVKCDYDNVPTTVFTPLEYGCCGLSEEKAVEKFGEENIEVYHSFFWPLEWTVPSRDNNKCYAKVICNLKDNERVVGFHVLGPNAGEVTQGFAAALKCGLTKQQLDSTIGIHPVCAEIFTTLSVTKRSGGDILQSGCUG
This BioAssay is a validation of an NADPH fluorescence-based, dual-purpose qHTS rTrxR1 assay designed to find potential inhibitors and substrates of rTrxR1. For this particular BioAssay, actives are potential substrate. See related BioAssay for inhibition data deposition.
NIH Molecular Libraries Probe Production Network [MLPCN]
NIH Chemical Genomics Center [NCGC]
Assay Provider: Elias Arner, Karolinska Institute
Assay protocol: 2 uL of reagents (buffer in column 4 as negative control and 90 nM rTrxR1 in columns 1-3 and 5-48) were dispensed into Greiner black solid-bottom 1,536-well assay plates, followed by 1 uL of NADPH (400 uM final concentration) to each well. The plates were centrifuged at 1000 rpm for 15 seconds and subsequently incubated for 5 min at room temperature (~22 deg C) to allow for rTrxR1 reduction. Compounds (23 nL) were then transferred via Kalypsys pin tool equipped with 1536-pin array (10 nL slotted pins, V&P Scientific, San Diego, CA). In addition, a duplicate 2-fold serial dilution of the control compounds auranofin, a known gold-based TrxR1 inhibitor, and juglone (5-hydroxy-1,4-naphthoquinone), a natural TrxR1 substrate, were pin-transferred to columns 2 and 3, respectively. After incubation for 15 min at room temperature (~22 deg C), 1 uL of selenite (400 uM final concentration) were dispensed to each well. The plate was immediately transferred to a ViewLux high-throughput CCD imager (PerkinElmer), wherein kinetic measurements of NADPH fluorescence (Ex 340 nm, Em 450 nm) were acquired (8 minute kinetic read, see Table 1). Read 1 was utilized to assess the capacity of a compound to serve as an rTrxR1 substrate, i.e. a decrease in NADPH fluorescence compared to the no-compound background is an indication of a substrate behavior for that particular compound. For inhibitory activity of a compound, delta values, computed as the difference in fluorescence intensity between the first and last reads of an 8-minute time kinetic window, were used. All reagents were diluted in an assay buffer consisting of 50 mM Tris-HCl, pH 7.5, 2 mM EDTA, and 0.01% Tween-20.
Throughout the screen, reagent bottle and all liquid lines were made light-tight to minimize reagent degradation. All screening operations were performed on a fully integrated robotic system (Kalypsys, San Diego, CA) containing one RX-130 and two RX-90 anthropomorphic robotic arms (Staubli, Duncan, SC). Library plates were screened starting from the lowest and proceeding to the highest concentration, and a 'double-pinning' step of the highest concentration was required to access higher concentrations of compounds. Vehicle-only plates, with DMSO being pin-transferred to the columns 5-48, were inserted uniformly at the beginning and the end of each library in order to monitor and record any shifts in the background, which can be affected by reagent dispensers or loss in enzyme activity over time. […]
Background: qHTS replaces the single test concentration by a dilution series.
As to `Nc1ccc(/C=C/c2ccnc3ccccc23)c([N+](=O)[O-])c1`, the activity change, negative = substrate turnover was 7.22% [at 0.0914 µM].

Turning to `O=C(CCCn1c(=O)c2cccn2c2cccnc21)NCc1ccc(F)cc1`, the activity change, negative = substrate turnover result was “inactive”.

For the compound `Cc1ccc(S(=O)(=O)N2CCN(c3nc(-n4cnc5ccccc54)nc4ccccc34)CC2)cc1`, the activity change, negative = substrate turnover result was “inactive”.

Regarding `CSc1n[nH]c(-c2ccco2)n1`, the activity change, negative = substrate turnover result is “inactive”.

For `CN(C)c1ccc(/C=C2\C=Cc3ccccc32)cc1Br`, the activity change, negative = substrate turnover entry was “inactive”.

Regarding `O=C(Nc1ccc2nc(SCCOc3ccccc3)sc2c1)c1ccco1`, the activity change, negative = substrate turnover entry was “inactive”.

Turning to `Cn1nnnc1SCCCNCc1cccc(OCc2ccc(Cl)cc2)c1`, the activity change, negative = substrate turnover entry was “inactive”.

For `COc1ccc(/C=C/c2ccccn2)cc1OC`, the activity change, negative = substrate turnover entry was “inactive”.

Regarding `Cc1csc(NCC(=O)c2c[nH]c3ccccc23)n1`, the activity change, negative = substrate turnover entry was “inactive”.

As for `Nc1nc(N)c(N=O)c(N)n1`, the activity change, negative = substrate turnover entry was “inactive”.

For `OC(CBr)C[n+]1cccc2cc(Br)ccc21` (stereo unspecified), the activity change, negative = substrate turnover result was “inactive”.

`O=C(c1cnn2c1NC(=C1CC1)C=C2C(F)F)N1CCc2ccccc2C1`: the activity change, negative = substrate turnover result was “inactive”.

Take `Cc1cccc(CN2Cc3cccc4c3[C@H](C=CC4)CC2=S)c1`: the activity change, negative = substrate turnover result was “inactive”.

For `Cc1cc[n+](C2CCCCC2)cc1`, the activity change, negative = substrate turnover result was “inactive”.

Consider `COc1cccc(Nc2nc3ccccc3c3nncn23)c1`, for which the activity change, negative = substrate turnover result is “inactive”.

In the case of `CC(NC(=O)c1cc(Sc2ccc(F)cc2F)nc2ccccc12)c1ccccc1` (stereo unspecified), the activity change, negative = substrate turnover entry is “inactive”.

As for `Cc1ccc2cccc(NC(=O)c3ccc(OC(C)C)cc3)c2n1`, the activity change, negative = substrate turnover entry was “inactive”.

For the compound `CCc1ccc(Sc2cc(C(=O)NCCCOC(C)C)c3ccccc3n2)cc1`, the activity change, negative = substrate turnover entry was “inactive”.

Regarding `Nc1ncnc2c1c(I)cn2[C@@H]1C[C@H](N)[C@@H](O)[C@H]1O`, the activity change, negative = substrate turnover result is “inactive”.

For the compound `Cc1ccc(NC(=O)c2cc3cc(C)ccc3n2C)cc1`, the activity change, negative = substrate turnover entry is “inactive”.

As to `O=C1COc2ccc(-c3csc(-c4ccc(Cl)cc4)n3)cc2N1`, the activity change, negative = substrate turnover result was “inactive”.

`CC(C)(C)c1ccc(C(=O)C[n+]2cccc3cc(Cl)ccc32)cc1`: the activity change, negative = substrate turnover result was “inactive”.

Consider `OC(Cc1ccc2ccccc2n1)c1ccc(Cl)c(Cl)c1` (stereo unspecified), for which the activity change, negative = substrate turnover entry is “inactive”.

Turning to `CO[C@H]1O[C@@H]2O[C@@]3(C)CC[C@@H]4[C@@H](C)CC[C@@H]([C@H]1C)[C@@]24OO3`, the activity change, negative = substrate turnover entry is “inactive”.

For `CCOC(=O)c1cc(-c2ccccc2)n(-c2cccc(C(=O)Nc3cc(OC)cc(OC)c3)c2)c1C`, the activity change, negative = substrate turnover entry is “inactive”.

As for `CCOC(=O)c1c(C)[nH]c(CCC(=O)Nc2ccc(OC)c(OC)c2)c1C`, the activity change, negative = substrate turnover result was “inactive”.

For the compound `CCc1ccccc1NC(=O)Cn1c(=O)n(-c2cccc(C)c2)c(=O)c2c1c1cc(OC)ccc1n2C`, the activity change, negative = substrate turnover entry was “inactive”.

As to `CN(CCC#N)c1ccc(C=O)cc1`, the activity change, negative = substrate turnover result was “inactive”.

`COc1ccccc1N1CCN(C2C(=O)c3ccccc3N2C(C)=O)CC1` (stereo unspecified): the activity change, negative = substrate turnover result was “inactive”.

For `CCOc1ccc(NC(=O)C(CC(C)C)N2Cc3ccccc3C2=O)cc1` (stereo unspecified), the activity change, negative = substrate turnover result was “inactive”.

As for `CN(C)CCCn1c(-c2ccc(Cl)cc2)csc1=Nc1ccccc1`, the activity change, negative = substrate turnover result is “inactive”.

Source of the values: PubChem BioAssay AID588456 (National Center for Advancing Translational Sciences (NCATS), 2011).
